Source: PubChem BioAssay (Tox21)
Results filed as inconclusive are left out. The source made the active and inactive calls. Unless noted, calls follow the shape of the dose curve; as a rule, active = well fitted curve in the direction sought with a large enough effect in the repeat runs; inconclusive = weak or mixed curves; inactive = no such curve, though single readings can be large; an effect the other way counts as inactive or inconclusive.

Key:
[1] = qHTS assay to identify small molecule agonists of the estrogen related receptor (ERR) signaling pathway from Tox21 library (AID 1224849; calls by dose curve; also: nearly all actives have a fitted effect of over 15% in size); details: ERR reporter cell line, ONE-Glo luciferase, 18 h; at 92.4 µM (top of the series) unless noted
Method in brief: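 ERR reporter cell line (NTP) seeded, rested 6 h at 37 C/5% CO2, then pinned with Tox21 compounds in DMSO. After 18 h at 37 C, ONE-Glo luciferase luminescence was read following 30 min at room temperature.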

[2] = qHTS RealTime-Glo MT Cell Viability Assay in HepG2 cells - 24 hour (AID 1224867); also: nearly all actives have a fitted effect of over 50% in size
Method in brief: (§1)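 Luminescence read-out: viable HepG2 cells reduce a prosubstrate to a NanoLuc substrate, giving a signal proportional to live cell number. Reads taken at 0, 8, 16, 24, 32 and 40 h of compound exposure at 37 C.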

[3] = qHTS RealTime-Glo MT Cell Viability Assay in HEK293 cells - 32 hour (AID 1224868); also: top concentration of the series differs between compounds; nearly all actives have a fitted effect of over 50% in size
Method in brief: (§2)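 Nonlytic real-time viability readout: viable cells convert prosubstrate to NanoLuc substrate, giving luminescence proportional to live cell number. HEK293, 600 cells/well, compound added after 5 h, continuous culture at 37 C.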

[4] = qHTS RealTime-Glo MT Cell Viability Assay in HepG2 cells - 40 hour (AID 1224870); also: nearly all actives have a fitted effect of over 50% in size
Method in brief: (§3)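 HepG2 cells mixed with RealTime-Glo MT reagents (NanoLuc plus cell-permeant prosubstrate) were seeded at 600 cells/well, incubated 5 h at 37 C/5% CO2, then pinned with compounds in DMSO; nonlytic luminescence tracked viability during 40 h treatment.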

[5] = qHTS RealTime-Glo MT Cell Viability Assay in HEK293 cells - 16 hour (AID 1224872); also: top concentration of the series differs between compounds; nearly all actives have a fitted effect of over 50% in size
Method in brief: as §2

[6] = qHTS RealTime-Glo MT Cell Viability Assay in HepG2 cells - 8 hour (AID 1224873); also: nearly all actives have a fitted effect of over 55% in size
Method in brief: as §3

[7] = qHTS RealTime-Glo MT Cell Viability Assay in HEK293 cells - 40 hour (AID 1224874); details: RealTime-Glo luminescence; max response: hits give low values; also: nearly all actives have a fitted effect of over 50% in size
Method in brief: (§4)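 HEK293 cells mixed with RealTime-Glo reagents (NanoLuc plus cell-permeant prosubstrate) at 600 cells/well, preincubated 5 h at 37 C/5% CO2, then given 23 nL compound in DMSO. Nonlytic luminescence from viable cells was read at 0, 8, 16, 24, 32 and 40 h.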

[8] = A CellTox Green Cytotoxicity Assay to monitor cytotoxicity in HepG2 cells - 16 hour (AID 1224876); also: nearly all actives have a fitted effect of over 45% in size
Method in brief: (§5)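 HepG2 cells were seeded together with the CellTox Green dye at 600 cells/well, left 5 h at 37 C/5% CO2, then given compounds in DMSO. Fluorescence from dye bound to dead-cell DNA was read repeatedly over 40 h of treatment at 37 C.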

[9] = qHTS RealTime-Glo MT Cell Viability Assay in HepG2 cells - 32 hour (AID 1224877); also: nearly all actives have a fitted effect of over 55% in size
Method in brief: as §1

[10] = A CellTox Green Cytotoxicity Assay to monitor cytotoxicity in HepG2 cells - 24 hour (AID 1224878); also: nearly all actives have a fitted effect of over 45% in size
Method in brief: as §5

[11] = A CellTox Green Cytotoxicity Assay to monitor cytotoxicity in HepG2 cells - 40 hour (AID 1224879); also: nearly all actives have a fitted effect of over 40% in size
Method in brief: as §5

[12] = qHTS RealTime-Glo MT Cell Viability Assay in HEK293 cells - 0 hour (AID 1224880); also: top concentration of the series differs between compounds; nearly all actives have a fitted effect of over 45% in size
Method in brief: as §4

[13] = A CellTox Green Cytotoxicity Assay to monitor cytotoxicity in HEK293 cells - 32 hour (AID 1224881); also: nearly all actives have a fitted effect of over 40% in size
Method in brief: (§6)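 HEK293 cells premixed with CellTox Green dye were seeded at 600 cells/well and left 5 h at 37 C/5% CO2 before pin transfer of 23 nL compound in DMSO. Fluorescence from dye bound to dead-cell DNA was read during 40 h treatment.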

[14] = A CellTox Green Cytotoxicity Assay to monitor cytotoxicity in HepG2 cells - 0 hour (AID 1224882); also: nearly all actives have a fitted effect of over 35% in size
Method in brief: as §5

[15] = A CellTox Green Cytotoxicity Assay to monitor cytotoxicity in HepG2 cells - 32 hour (AID 1224883); also: nearly all actives have a fitted effect of over 50% in size
Method in brief: as §5

[16] = qHTS RealTime-Glo MT Cell Viability Assay in HepG2 cells - 16 hour (AID 1224885); also: nearly all actives have a fitted effect of over 50% in size
Method in brief: as §1

[17] = A CellTox Green Cytotoxicity Assay to monitor cytotoxicity in HEK293 cells - 0 hour (AID 1224869); also: nearly all actives have a fitted effect of over 50% in size
Method in brief: as §6

[18] = A CellTox Green Cytotoxicity Assay to monitor cytotoxicity in HEK293 cells - 40 hour (AID 1224871); also: nearly all actives have a fitted effect of over 45% in size
Method in brief: as §6

[19] = A CellTox Green Cytotoxicity Assay to monitor cytotoxicity in HEK293 cells - 24 hour (AID 1224875); also: nearly all actives have a fitted effect of over 45% in size
Method in brief: as §6

[20] = A CellTox Green Cytotoxicity Assay to monitor cytotoxicity in HEK293 cells - 8 hour (AID 1224884); also: nearly all actives have a fitted effect of over 35% in size
Method in brief: as §6
% is scaled to controls: 0 for no effect and ±100 for the full control effect.

CC(C)(C)NC[C@H](O)COc1cccc2c1CCCC2=O
inactive: activity change, positive = activation [1] 4.14% [at 42.5 µM] | outcome [2] | Potency [3] | outcome [4] | Potency [5] | outcome [6] | max response [7] -12% | Potency [8] | outcome [9] | Potency [10] | Potency [11] | Potency [12] | Potency [13] | Potency [14] | Potency [15] | outcome [16]

O=Cc1ccccc1Cl
inactive: activity change, positive = activation [1] 4.09% | outcome [2] | Potency [3] | outcome [4] | Potency [5] | outcome [6] | max response [7] 4.59% | Potency [8] | outcome [9] | Potency [10] | Potency [11] | Potency [12] | Potency [14] | Potency [15] | outcome [16]

O=C1c2ccccc2C(=O)c2cc(Cl)ccc21
inactive: activity change, negative = cytotoxicity [2] -1.65% [at 6.97 µM] | activity change, negative = cytotoxic [3] -1.41% [at 6.97 µM] | cytotoxicity [17] -6.57% [at 6.97 µM] | activity change, negative = cytotoxic [4] -4.67% [at 6.97 µM] | cytotoxicity increase [18] -5.31% [at 6.97 µM] | activity change, negative = cytotoxicity [5] 4.83% [at 6.97 µM] | viability change, negative = cytotoxic [6] 0.0863% [at 6.97 µM] | max response [7] 3.12% | activity change [19] -1.14% [at 6.97 µM, hits give high values] | cytotoxicity increase [8] -1.12% [at 6.97 µM] | activity change, negative = cytotoxic [9] -5.12% [at 6.97 µM] | cytotoxicity [10] 0.241% [at 6.97 µM] | cytotoxicity increase [11] 1.15% [at 6.97 µM] | activity change, negative = cytotoxicity [12] 3.49% [at 6.97 µM] | cytotoxicity increase [13] -1.78% [at 6.97 µM] | cytotoxicity [14] 3.98% [at 6.97 µM] | cytotoxicity increase [15] 0.512% [at 6.97 µM] | cytotoxicity increase [20] -6.44% [at 6.97 µM] | activity change, negative = cytotoxic [16] 1.7% [at 6.97 µM]

c1ccc2c(CC3=NCCN3)cccc2c1
inactive: activity change, positive = activation [1] 4.17% [at 42.5 µM] | outcome [2] | Potency [3] | Potency [17] | outcome [4] | Potency [18] | Potency [5] | outcome [6] | max response [7] -13.3% | Potency [19] | outcome [9] | Potency [10] | Potency [11] | Potency [12] | Potency [13] | Potency [14] | Potency [15] | Potency [20] | outcome [16]

CCC(=O)c1c(O)cc(O)cc1O
inactive: activity change, positive = activation [1] -13.5% [at 42.5 µM] | outcome [2] | Potency [3] | Potency [17] | outcome [4] | Potency [5] | outcome [6] | max response [7] 11.1% | Potency [8] | outcome [9] | Potency [10] | Potency [11] | Potency [12] | Potency [14] | Potency [15] | Potency [20] | outcome [16]

CCCC(=O)OCCC(C)CCC=C(C)C (centres undefined)
inactive: activity change, positive = activation [1] -4.9% | Potency [3] | Potency [17] | outcome [4] | Potency [5] | outcome [6] | max response [7] 0.963% | Potency [19] | Potency [8] | outcome [9] | Potency [10] | Potency [11] | Potency [13] | Potency [14] | Potency [15] | Potency [20] | outcome [16]

O=NN(CCCl)C(=O)NC1CCCCC1
inactive: outcome [2] | Potency [3] | Potency [17] | outcome [4] | Potency [18] | Potency [5] | outcome [6] | max response [7] 1.88% | Potency [19] | Potency [8] | outcome [9] | Potency [10] | Potency [11] | Potency [12] | Potency [13] | Potency [14] | Potency [15] | Potency [20] | outcome [16]

COC(=O)c1ccccc1C(=O)O
inactive: outcome [2] | Potency [3] | Potency [17] | outcome [4] | Potency [18] | Potency [5] | outcome [6] | max response [7] -0.818% | Potency [19] | Potency [8] | outcome [9] | Potency [10] | Potency [11] | Potency [12] | Potency [13] | Potency [14] | Potency [15] | Potency [20] | outcome [16]

Cc1cc(-c2ccccc2)nnc1NCCN1CCOCC1
inactive: outcome [2] | Potency [3] | Potency [17] | outcome [4] | Potency [18] | Potency [5] | outcome [6] | max response [7] -1.81% | Potency [19] | Potency [8] | outcome [9] | Potency [10] | Potency [11] | Potency [12] | Potency [13] | Potency [14] | Potency [15] | Potency [20] | outcome [16]

CC(=O)O[C@H]1C[C@@H]2CC[C@@]1(C)C2(C)C
inactive: outcome [2] | Potency [3] | Potency [17] | outcome [4] | Potency [18] | Potency [5] | outcome [6] | max response [7] 4.28% | Potency [19] | Potency [8] | outcome [9] | Potency [10] | Potency [11] | Potency [12] | Potency [13] | Potency [15] | Potency [20] | outcome [16]

COC(=O)c1cc(Cl)cc(Cl)c1
inactive: outcome [2] | Potency [3] | Potency [17] | outcome [4] | Potency [18] | Potency [5] | outcome [6] | max response [7] -0.635% | Potency [19] | Potency [8] | outcome [9] | Potency [10] | Potency [11] | Potency [12] | Potency [13] | Potency [14] | Potency [15] | Potency [20] | outcome [16]

COC(C)(OC)OC
inactive: outcome [2] | Potency [3] | Potency [17] | outcome [4] | Potency [18] | Potency [5] | outcome [6] | max response [7] 5.48% | Potency [19] | Potency [8] | outcome [9] | Potency [10] | Potency [11] | Potency [12] | Potency [13] | Potency [14] | Potency [15] | Potency [20] | outcome [16]

CCO
inactive: outcome [2] | Potency [3] | Potency [17] | outcome [4] | Potency [18] | Potency [5] | outcome [6] | max response [7] 0.927% | Potency [19] | Potency [8] | outcome [9] | Potency [10] | Potency [11] | Potency [12] | Potency [13] | Potency [14] | Potency [15] | Potency [20] | outcome [16]

OC1OCCOC1O (centres undefined)
inactive: outcome [2] | Potency [3] | Potency [17] | outcome [4] | Potency [18] | Potency [5] | outcome [6] | max response [7] 9.9% | Potency [19] | Potency [8] | outcome [9] | Potency [10] | Potency [11] | Potency [12] | Potency [13] | Potency [14] | Potency [15] | Potency [20] | outcome [16]
